# Where “and” joins values, the source holds several entries; their conditions need not be identical. Equal values may be shown once. Inconclusive results are not listed. A call without a number means that no potency is given here. A structure can be active in one record and inactive in another. Calls of active or inactive are those of the source. Calls follow the shape of the dose curve; as a rule, active = well fitted inhibition curve with a large enough effect; inconclusive = small, poorly fitted or top-dose-only effect; inactive = flat fitted curve, though single readings scatter.
# What was measured:
# [1] = system: HEK293; experiment: Cytotoxic Profiling of Annotated Libraries Using Quantitative High-Throughput Screening (AID 1296008); conditions: Five cell lines viability, CellTiter-Glo ATP luminescence, 48-72 h; max response: stronger effect = lower value
# In short: (§1)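 Cells exposed to compounds for 48 or 72 hr at 37 degrees Celsius. Viability read as ATP-coupled luminescence with CellTiter-Glo after 10 min at room temperature.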
# [2] = system: HaCat; experiment: as above; conditions: Five cell lines viability, CellTiter-Glo ATP luminescence, 48-72 h; max response: stronger effect = lower value
# In short: as §1
# [3] = system: KB-3-1; experiment: as above; conditions: Five cell lines viability, CellTiter-Glo ATP luminescence, 48-72 h; max response: stronger effect = lower value
# In short: as §1
# [4] = system: NIH3T3; experiment: as above; conditions: Five cell lines viability, CellTiter-Glo ATP luminescence, 48-72 h; max response: stronger effect = lower value
# In short: as §1
# [5] = system: MCC-13; experiment: qHTS assay to identify novel small-molecules to repurpose for Merkel cell carcinoma treatment (AID 1296009); conditions: MCC and control cell lines, CellTiter-Glo viability, 72 h; series mostly up to 46 µM
# In short: (§2)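 Cells were incubated with compound for 72 hr at 37 degree celsius before CellTiter-Glo addition. Luminescence was normalized with no-cell wells as full cytotoxicity and DMSO as baseline.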
# [6] = system: MCC-26; experiment: as above; conditions: MCC and control cell lines, CellTiter-Glo viability, 72 h; series mostly up to 46 µM
# In short: as §2
# [7] = system: CRL-7250; experiment: Cytotoxic Profiling of Annotated Libraries Using Quantitative High-Throughput Screening (AID 1296008); conditions: Five cell lines viability, CellTiter-Glo ATP luminescence, 48-72 h; max response: stronger effect = lower value
# In short: as §1
# [8] = system: HACAT; experiment: qHTS assay to identify novel small-molecules to repurpose for Merkel cell carcinoma treatment (AID 1296009); conditions: MCC and control cell lines, CellTiter-Glo viability, 72 h; at 44.8 µM (top of the series) unless noted
# In short: as §2
# [9] = system: HEK293T; experiment: as above; conditions: MCC and control cell lines, CellTiter-Glo viability, 72 h; at 44.8 µM (top of the series) unless noted
# In short: as §2
# [10] = system: MKL-1; experiment: as above; conditions: MCC and control cell lines, CellTiter-Glo viability, 72 h; series mostly up to 46 µM
# In short: as §2
# Also: nearly all actives have a fitted effect of over 60% in size.
# Potency is read from the fitted curve at half-maximal effect.
compound,measurement,setting,value
CNC(=O)c1cc(Oc2ccc(NC(=O)Nc3ccc(Cl)c(C(F)(F)F)c3)cc2)ccn1,Potency,[1],7.43 µM (active) and 5.8 µM (active)
same,max response,[2],-11.7% (inactive) and -12.9% (inactive)
same,Potency,[3],14.8 µM (active) and 6.51 µM (active)
same,Potency,[4],23.5 µM (active)
same,Potency,[5],inactive
same,Potency,[6],inactive
CCc1cc(C(N)=S)ccn1,max response,[7],-4.32% (inactive) and -3.13% (inactive)
same,max response,[2],-10.8% (inactive)
same,outcome,[2],inactive
same,max response,[3],-6.3% (inactive) and 8.73% (inactive)
same,max response,[4],-2.49% (inactive)
same,outcome,[4],inactive
same,outcome,[8],inactive
same,outcome,[9],inactive
same,Potency,[5],inactive
same,Potency,[6],inactive
same,Potency,[10],inactive
COc1ccc2cc3[n+](cc2c1OC)CCc1cc2c(cc1-3)OCO2,Potency,[7],1.06 µM (active) and 4.18 µM (active)
same,Potency,[1],1.33 µM (active) and 1.05 µM (active)
same,Potency,[3],20.6 µM (active) and 13.2 µM (active)
same,max response,[4],-15.5% (inactive) and -8.88% (inactive)
same,Potency,[5],inactive
same,Potency,[6],inactive
same,Potency,[10],1.88 µM (active) and 2.96 µM (active)
OCc1ccc(-c2nn(Cc3ccccc3)c3ccccc23)o1,Potency,[1],14.8 µM (active)
same,outcome,[3],inactive
same,Potency,[5],inactive
same,Potency,[6],inactive
CCN(CC)CC#CCOC(=O)C(O)(c1ccccc1)C1CCCCC1 (centres undefined),outcome,[7],inactive
same,outcome,[2],inactive
same,max response,[3],11.1% (inactive) and 9.45% (inactive)
same,outcome,[4],inactive
same,outcome,[8],inactive
same,Potency,[5],inactive
same,Potency,[6],inactive
same,Potency,[10],inactive
CCCCCCNC(=O)n1cc(F)c(=O)[nH]c1=O,Potency,[1],7.5 µM (active) and 13.2 µM (active)
same,max response,[2],-37.7% (inactive)
same,max response,[3],-8.63% (inactive) and -17% (inactive)
same,Potency,[4],1.5 µM (active) and 3.72 µM (active)
same,Potency,[5],inactive
same,Potency,[6],inactive
same,Potency,[10],inactive
C#CCN[C@@H]1CCc2ccccc21,max response,[7],-10.3% (inactive) and 4.11% (inactive)
same,max response,[2],0.653% (inactive)
same,max response,[3],-4.71% (inactive)
same,max response,[4],1.77% (inactive)
same,outcome,[4],inactive
same,outcome,[9],inactive
same,Potency,[5],inactive
same,Potency,[6],inactive
same,Potency,[10],inactive
O=S(=O)(c1cccc2cnccc12)N1CCCNCC1,outcome,[7],inactive
same,outcome,[2],inactive
same,max response,[3],-15.9% (inactive)
same,outcome,[3],inactive
same,max response,[4],0.496% (inactive) and -3.33% (inactive)
same,outcome,[8],inactive
same,outcome,[9],inactive
same,Potency,[5],inactive
same,Potency,[6],inactive
same,Potency,[10],inactive
COc1cc2nc(N3CCCN(C)CC3)nc(NC3CCN(Cc4ccccc4)CC3)c2cc1OC,Potency,[7],9.35 µM (active)
same,Potency,[1],6.62 µM (active)
same,Potency,[6],23.5 µM (active)
same,Potency,[10],2.96 µM (active)
COc1ncnc(NS(=O)(=O)c2ccc(N)cc2)c1OC,Potency,[1],3.32 µM (active)
same,outcome,[1],inactive
same,max response,[2],-20.7% (inactive)
same,outcome,[2],inactive
same,max response,[3],-15% (inactive) and 8.7% (inactive)
same,Potency,[4],16.6 µM (active)
same,max response,[4],-17.7% (inactive)
same,outcome,[8],inactive
same,outcome,[9],inactive
same,Potency,[5],inactive
same,Potency,[6],inactive
same,Potency,[10],inactive
C[C@@H]1C[C@H]2[C@@H]3CCC4=CC(=O)C=C[C@]4(C)[C@@]3(Cl)[C@@H](O)C[C@]2(C)[C@@]1(OC(=O)c1ccco1)C(=O)CCl,max response,[7],-41.7% (inactive)
same,max response,[2],-15.9% (inactive)
same,max response,[3],4.51% (inactive) and 5.24% (inactive)
same,Potency,[5],inactive
same,Potency,[6],inactive
same,Potency,[10],16.6 µM (active)
CCc1c2c(nc3ccc(OC(=O)N4CCC(N5CCCCC5)CC4)cc13)-c1cc3c(c(=O)n1C2)COC(=O)[C@]3(O)CC,Potency,[2],23.7 µM (active) and 4.18 µM (active)
same,max response,[3],43.3% (inactive)
same,Potency,[4],14.8 µM (active)
same,Potency,[6],16.8 µM (active)
same,Potency,[10],1.88 µM (active) and 1.87 µM (active)
COC(=O)Nc1nc2ccc(C(=O)c3ccccc3)cc2[nH]1,Potency,[7],5.9 µM (active)
same,max response,[2],4.64% (inactive)
same,outcome,[2],inactive
same,Potency,[3],0.623 µM (active)
same,Potency,[4],18.8 µM (active) and 2.64 µM (active)
same,outcome,[8],inactive
same,Potency,[5],3.72 µM (active)
Oc1c(Cl)cc(Cl)c2cccnc12,max response,[3],-16.3% (inactive)
same,Potency,[4],23.7 µM (active)
same,Potency,[5],inactive
same,Potency,[6],inactive
same,Potency,[10],5.31 µM (active)
Cc1ccc(S(=O)(=O)N[C@@H](Cc2ccccc2)C(=O)CCl)cc1,max response,[7],-1.25% (inactive)
same,outcome,[2],inactive
same,max response,[3],6.1% (inactive)
same,outcome,[4],inactive
same,outcome,[8],inactive
same,Potency,[5],inactive
same,Potency,[6],inactive
CC(=O)[C@H]1CC[C@H]2[C@@H]3CCC4=CC(=O)CC[C@]4(C)[C@H]3CC[C@]12C,max response,[4],-0.969% (inactive)
same,Potency,[5],inactive
same,Potency,[6],inactive
same,Potency,[10],inactive
Nc1ccc(S(=O)(=O)Nc2ccccn2)cc1,outcome,[8],inactive
same,outcome,[9],inactive
same,Potency,[5],inactive
same,Potency,[6],inactive
same,Potency,[10],inactive
CCOc1cc(N)c(Cl)cc1C(=O)NCC1CN(Cc2ccc(F)cc2)CCO1 (centres undefined),outcome,[7],inactive
same,max response,[2],-10.3% (inactive)
same,outcome,[2],inactive
same,max response,[3],4.82% (inactive) and -2.19% (inactive)
same,max response,[4],1.17% (inactive)
same,outcome,[4],inactive
same,outcome,[8],inactive
same,outcome,[9],inactive
same,Potency,[5],inactive
same,Potency,[6],inactive
same,Potency,[10],inactive
COc1ccc(C(=O)CC(=O)c2ccc(C(C)(C)C)cc2)cc1,max response,[7],-14.9% (inactive) and 1.38% (inactive)
same,max response,[2],-14.4% (inactive)
same,outcome,[2],inactive
same,max response,[3],-7.03% (inactive) and 3.76% (inactive)
same,max response,[4],-3.73% (inactive) and 2.63% (inactive)
same,outcome,[8],inactive
same,outcome,[9],inactive
same,Potency,[5],inactive
same,Potency,[6],inactive
same,Potency,[10],inactive and 1.05 µM (active)
NC(=O)N1c2ccccc2CC(=O)c2ccccc21,max response,[7],1.16% (inactive) and -4.89% (inactive)
same,outcome,[2],inactive
same,max response,[3],-10.3% (inactive) and 3.64% (inactive)
same,outcome,[4],inactive
same,outcome,[8],inactive
same,outcome,[9],inactive
same,Potency,[5],inactive
same,Potency,[6],inactive
same,Potency,[10],inactive
O[C@@H](CNC[C@H](O)[C@H]1CCc2cc(F)ccc2O1)[C@@H]1CCc2cc(F)ccc2O1,Potency,[3],20.9 µM (active)
same,Potency,[5],inactive
same,Potency,[6],inactive
C1CCC(C(CC2CCCCN2)C2CCCCC2)CC1 (centres undefined),Potency,[1],26.4 µM (active)
same,Potency,[5],inactive
same,Potency,[6],21.1 µM (active) and inactive
same,Potency,[10],6.68 µM (active)
CCOC(=O)c1ccc(C#Cc2ccc3c(c2)C(C)(C)CCS3)nc1,max response,[7],-0.581% (inactive) and -12.4% (inactive)
same,outcome,[2],inactive
same,max response,[3],5.71% (inactive) and 0.466% (inactive)
same,max response,[4],-3.55% (inactive)
same,outcome,[4],inactive
same,outcome,[8],inactive
same,Potency,[5],inactive
same,Potency,[6],inactive
same,Potency,[10],inactive
CCn1cc(C(=O)O)c(=O)c2cc(F)c(N3CCNCC3)cc21,max response,[7],-1.25% (inactive) and -6.48% (inactive)
same,max response,[2],-20% (inactive)
same,outcome,[2],inactive
same,max response,[3],-20.2% (inactive) and -20.3% (inactive)
same,outcome,[3],inactive
same,max response,[4],-0.113% (inactive) and -7.16% (inactive)
same,outcome,[8],inactive
same,Potency,[5],inactive
same,Potency,[6],inactive
same,Potency,[10],inactive
CN1CCCC(n2nc(Cc3ccc(Cl)cc3)c3ccccc3c2=O)CC1 (centres undefined),max response,[2],3.73% (inactive)
same,outcome,[2],inactive
same,max response,[3],-6.94% (inactive) and -2.19% (inactive)
same,max response,[4],5% (inactive)
same,outcome,[8],inactive
same,Potency,[5],inactive
same,Potency,[6],inactive and 11.8 µM (active)
same,Potency,[10],1.48 µM (active)
CCCCc1oc2ccc(NS(C)(=O)=O)cc2c1C(=O)c1ccc(OCCCN(CCCC)CCCC)cc1,Potency,[1],11.6 µM (active)
same,Potency,[2],23.7 µM (active)
same,Potency,[3],23.1 µM (active)
same,Potency,[4],9.44 µM (active)
same,Potency,[5],inactive
same,Potency,[6],inactive
COc1ccc2c(c1)c(CC(=O)OCC(=O)O)c(C)n2C(=O)c1ccc(Cl)cc1,max response,[7],-1.43% (inactive) and 4.64% (inactive)
same,max response,[2],-2.32% (inactive) and -4.14% (inactive)
same,max response,[3],-10.9% (inactive) and 5.13% (inactive)
same,max response,[4],-11.9% (inactive) and 4.26% (inactive)
same,outcome,[9],inactive
same,Potency,[5],inactive
same,Potency,[6],inactive
same,Potency,[10],inactive
COCCCOc1cc(C[C@@H](C[C@H](N)[C@@H](O)C[C@H](C(=O)NCC(C)(C)C(N)=O)C(C)C)C(C)C)ccc1OC,max response,[7],-2.04% (inactive)
same,max response,[2],0.78% (inactive)
same,outcome,[2],inactive
same,max response,[3],-10.1% (inactive) and 2.39% (inactive)
same,max response,[4],-0.804% (inactive)
same,outcome,[4],inactive
same,outcome,[8],inactive
same,outcome,[9],inactive
same,Potency,[5],inactive
same,Potency,[6],inactive
same,Potency,[10],inactive
CC(C)(C#N)c1cc(Cn2cncn2)cc(C(C)(C)C#N)c1,Potency,[5],inactive
same,Potency,[6],inactive
same,Potency,[10],inactive
